In PubChem BioAssay (NCI):
Compounds without any hit were thinned out: in the full panel of roughly 83,000, 20% have a hit.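 Activity criterion: percent growth below 10, measured after cells in 96-well plates were exposed to a single compound concentration for 48 hours.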 Values without a mark were called inactive. Active and inactive are the calls of the source.

Key:
Assay in all cases: NCI-60 one-dose screen, 48 h (100 = growth as untreated, 0 = no growth, -100 = all killed)
Conditions in all cases: 10 µM unless noted
T-47D breast = tested on: T-47D breast
BT-549 breast = tested on: BT-549 breast
MDA-MB-435 melanoma = tested on: MDA-MB-435 melanoma
SW-620 colon = tested on: SW-620 colon
MCF7 breast = tested on: MCF7 breast
HCT-116 colon = tested on: HCT-116 colon
HCC-2998 colon = tested on: HCC-2998 colon
KM12 colon = tested on: KM12 colon

| SMILES | growth (T-47D breast) | growth (BT-549 breast) | growth (MDA-MB-435 melanoma) | growth (SW-620 colon) | growth (MCF7 breast) | growth (HCT-116 colon) | growth (HCC-2998 colon) | growth (KM12 colon) |
| --- | --- | --- | --- | --- | --- | --- | --- | --- |
| CNC(=O)c1cc(Oc2cccc3nc(NC(=O)Nc4cc(C(F)(F)F)cc(C(F)(F)F)c4)ccc23)ccn1 | 15.5% | 46.1% | 40.2% | 63.8% | 50.4% | 36.7% | 79.7% | 53.8% |
| COc1ccc2nc3ccccc3c(NCCNCCO)c2c1 | 4.93% (active) | 8.11% (active) | -53.8% (active) | -18.3% (active) | 2.08% (active) | -36.5% (active) | -72.5% (active) | -30.5% (active) |
| CCCCCCCCCCCCCCNC(=O)Nc1ccc(Cl)c(Cl)c1 | 33.9% | 24.7% | 18.3% | 32.9% | 30% | 23.6% | 14.5% | 35.8% |
| O=S(=O)(/N=c1/n(-c2ccccc2)nc2n1CCN2C1=NCCN1)c1ccc(-c2ccccc2)cc1 | 94% | 97.9% | 94.4% | 98.3% | 97.8% | 95.6% | 101% | 103% |
| C=C(C)[C@@H]1CC[C@]2(COCCCN)CC[C@]3(C)[C@H](CC[C@@H]4[C@@](C)(CCCNCCCN)[C@H](C(=C)C)CC[C@]43C)[C@@H]12 | -60.6% [100 µM] (active) | -43.2% [100 µM] (active) | -68.5% [100 µM] (active) | -67% [100 µM] (active) | -47.9% [100 µM] (active) | -31.7% [100 µM] (active) | -55% [100 µM] (active) | -62.5% [100 µM] (active) |
| Nc1cc(NN=C(c2ccc(O)cc2)c2ccc(O)cc2)c([N+](=O)[O-])cc1[N+](=O)[O-] | -55.9% (active) | 102% | 96.5% | 101% | -60.5% (active) | -61.8% (active) | -97.6% (active) | 71.5% |
| Cc1cccc(C[C@H](NC(=O)Nc2ccc(Cl)cc2F)C(=O)N[C@@H]2C(=O)N3C[C@H](O)C[C@H]3C(=O)N3CCCC[C@H]3C(=O)N[C@@H](C)C(=O)N3C[C@H](C)C[C@H]3C(=O)O[C@H]2C)c1 | 5.41% (active) | -9.79% (active) | -5.25% (active) | 20.7% | 6.39% (active) | -31.6% (active) | -49% (active) | -31.4% (active) |
| CCN(CC)CCCC(C)Nc1c2ccc(C)cc2nc2ccc(OC)cc12 (centres undefined) | 70.7% | 73% | 10.2% | -41.4% (active) | 4.31% (active) | 16.6% | 34.9% | 16.4% |
| COc1ccc(C2CC(c3cc(OC)c(OC)c(OC)c3)=NN2C(C)=O)cc1OCC(=O)Nc1nc2ccc(C(F)(F)F)cc2s1 (centres undefined) | 67.5% | 47.5% | 69.5% | 84.7% | 65% | 30.5% | 92.3% | 64.5% |
| COc1ccc(OC)c([N+](=O)[O-])c1C(=O)CNC(C)=O | 103% | 84.5% | 103% | 106% | 92.7% | 106% | 101% | 106% |
| CCCCOC(=O)c1c(C)[nH]c(/C=C2\N=C(c3ccc[nH]3)C=C2OC)c1C | -46.1% (active) | 14.9% | -51.1% (active) | 11.6% | -44.2% (active) | -76.1% (active) | -28.1% (active) | -5.76% (active) |
| CCN(CC)c1ccc2cc(C(Nc3ccc(C)cc3)c3nnnn3C(C)(C)C)c(=O)oc2c1 (centres undefined) | 71.1% | 89.1% | 97.5% | 102% | 81.4% | 87.9% | 107% | 103% |
| COc1c(B(O)O)cccc1-c1nc2ccc3[nH]ncc3c2c2c1CCC2 | 48% | 60% | 64% | 54.8% | 74.4% | 47.3% | 88.8% | 51.3% |
| CCOC(=O)C(c1ccccc1)N1C(=O)c2ccccc2C1=O (centres undefined) | 97.3% | 90.3% | 93.1% | 97.4% | 91.4% | 98.5% | 98.4% | 98.8% |
| Cc1cc(-c2ccc(N=Nc3c(S(=O)(=O)O)cc4cc(S(=O)(=O)O)cc(N)c4c3O)c(C)c2)ccc1N=Nc1cc(S(=O)(=O)O)c2ccccc2c1O | 99.6% | 107% | 104% | 109% | 92.2% | 96.4% | 104% | 102% |
| CC[C@]1(O)CC2CN(CCc3c([nH]c4ccccc34)[C@@](C(=O)OC)(c3cc4c(cc3OC)N(C=O)[C@H]3[C@@](O)(C(=O)OC)[C@H](OC(C)=O)[C@]5(CC)C=CCN6CC[C@]43[C@@H]65)C2)C1 (some centres undefined) | 91% | 15.7% | -25.7% (active) | 24% | 21.9% | 5.51% (active) | 0.206% (active) | -30.7% (active) |
| CC(C)OC(=O)Nc1cc(F)c(F)cc1F | 104% | 104% | 103% | 99.2% | 94.3% | 110% | 101% | 101% |
| O=c1cc(-c2ccccc2)oc2cc(OCc3cn(Cc4ccc(F)cc4)nn3)cc(O)c12 | 44.2% [100 µM] | 16.3% [100 µM] | 98.2% [100 µM] | 102% [100 µM] | 65.7% [100 µM] | 48.5% [100 µM] | 100% [100 µM] | 99.4% [100 µM] |
| O=C1CN(Cc2ccc(C(=O)NO)cc2)C(=O)[C@@H](Cc2ccccc2)N1 | 93.2% | 101% | 100% | 102% | 96% | 97.2% | 109% | 104% |
| CC1(C)S[C@@H]2[C@H](NC(=O)[C@H](C(=O)O)c3cccs3)C(=O)N2[C@H]1C(=O)O | 102% | 96.2% | 106% | 113% | 110% | 108% | 103% | 106% |
| CCn1cc(-c2[nH]c(=S)ncc2-c2ccc(Cl)cc2)c(-c2ccc(Br)cc2)n1 | 59.3% | 91.2% | 85% | 103% | 84.8% | 72.6% | 99.5% | 94% |
| Nn1c(Nc2ccc(S(=O)(=O)Nc3ncccn3)cc2)nnc(/C=C/c2c(O)ccc3ccccc23)c1=O | 70.9% | 101% | 95.2% | 94% | 76.6% | 89.9% | 114% | 82.9% |
| NC(=O)c1cccc(-c2ccc(S(=O)(=O)Nc3ccc4c(c3)N(C(=O)C3CC3)CCC4)cc2)c1 | 26.1% | 96.7% | 1.89% (active) | 32.3% | 22.9% | 98.2% | 64.5% | 18.9% |
| CCOC(=O)c1nn(C2CCCCO2)c2ccc(NS(=O)(=O)c3ccc(C)cc3)cc12 (centres undefined) | 80% | 91.8% | 100% | 98.1% | 93.1% | 87.8% | 107% | 104% |
| CCN(CC)CCCNCc1cc(-c2ccccc2)nc2ccccc12 | 53.4% | 75.9% | 53.3% | 24.2% | 35.7% | 7.25% (active) | 101% | 82.6% |
| CC(=O)OC[C@]12CC[C@@H]([C@@H](C)C(N)=O)[C@@H]1[C@H]1CC[C@@H]3[C@@]4(C)CC[C@H](OC(C)=O)C(C)(C)[C@@H]4CC[C@@]3(C)[C@]1(C)CC2 | -8.82% [100 µM] (active) | -55.1% [100 µM] (active) | -63.8% [100 µM] (active) | -55.1% [100 µM] (active) | -45.6% [100 µM] (active) | -84.2% [100 µM] (active) | -68.1% [100 µM] (active) | -62.1% [100 µM] (active) |
| CCCCCCCCCN(CCCCCCCCC)C(C)C(=O)c1ccc2cc(Br)c3ccccc3c2c1 (centres undefined) | 79.8% | 101% | 76.5% | 67% | 97.7% | 73.5% | 47.7% | 81.4% |
| C#C[C@]1(O)CC[C@H]2[C@@H]3CC=C4c5nc(Nc6ccccc6[N+](=O)[O-])sc5CC[C@]4(C)[C@H]3CC[C@@]21C | 41.3% | 34% | 66.1% | 76% | 56.9% | 45.7% | 61.1% | 54.1% |
